An excerpt weighted towards active compounds, which were near 6.2% of everything screened.
RORgamma inh = qHTS for inhibitors of ROR gamma transcriptional activity; Drosophila S2 Gal4-RORgamma UAS-luciferase reporter, 20 h; Nuclear receptor ROR-gamma (Mus musculus), P51450; hit rate 5.4% among 310,000; Potency, µM (doses to about 53.6 µM), for inactives: at the highest dose activity change, negative = inhibition, hits mostly inhibitors; also: nearly all actives have a fitted effect of over 60% in size
Target sequence (P51450 whole entry, looked up, the tested form may be a part): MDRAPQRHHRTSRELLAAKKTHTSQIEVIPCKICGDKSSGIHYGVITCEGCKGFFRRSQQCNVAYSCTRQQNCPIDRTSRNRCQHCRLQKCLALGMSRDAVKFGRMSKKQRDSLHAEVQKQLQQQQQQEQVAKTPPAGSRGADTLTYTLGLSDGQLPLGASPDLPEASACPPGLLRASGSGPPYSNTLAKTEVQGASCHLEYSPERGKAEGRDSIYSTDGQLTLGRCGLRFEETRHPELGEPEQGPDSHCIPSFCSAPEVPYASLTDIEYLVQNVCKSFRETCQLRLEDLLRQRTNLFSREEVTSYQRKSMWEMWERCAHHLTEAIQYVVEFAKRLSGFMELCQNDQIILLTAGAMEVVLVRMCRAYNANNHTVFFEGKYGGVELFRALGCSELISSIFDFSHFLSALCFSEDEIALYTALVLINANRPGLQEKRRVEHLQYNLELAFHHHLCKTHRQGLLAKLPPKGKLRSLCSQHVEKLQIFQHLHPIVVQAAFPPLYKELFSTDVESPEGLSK
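Read-out: Photinus luciferase luminescence; inhibitors lower reporter signal. Insect Schneider cells with Gal4-ROR gamma fusion under metallothionein promoter, UAS reporter; 700 uM final copper sulfate induction, 20 hr, ambient temperature.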
Luc counter = Counterscreen for Luciferase (Kinase-Glo TM) Inhibition. Luciferin 4-monooxygenase (Photuris pensylvanica), Q27757. Kinase-Glo luciferase, ATP luminescence, 8 min. Potency, µM (series often up to 38.3 µM), for inactives: at the top dose activity change, negative = inhibition, usual class: inhibitors. hit rate 0.28% among 200,000; also: nearly all actives have a fitted effect of over 60% in size
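Substrate mix (final 50 mM imidazole pH 7.2, 50 mM KCl, 7 mM MgCl2, 10 uM ATP, 0.01% Tween 20, 0.05% BSA) plus pin-tool compound, then Kinase-Glo detection mix; 8 min ambient, luminescence read.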
VP16 counter = VP16 counterscreen qHTS for inhibitors of ROR gamma transcriptional activity; Drosophila S2 Gal4-VP16 UAS-luciferase, luminescence, 20 h; Potency, µM (top dose mostly 53.6 µM), inactives show at the highest dose activity, negative = inhibition, most hits filed as inhibitors; hit rate 3.5% among 310,000;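 also: Gal4-VP16 expression switched on by copper sulfate through the metallothionein promoter; nearly all actives have a fitted effect of over 50% in size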
Numbers without * were called inactive; ? = inconclusive; / = no result given; [ ] = remark or other dose. Calls follow the shape of the dose curve; as a rule, active = well fitted curve in the direction sought with a large enough effect; inconclusive = small, poorly fitted or top-dose-only effect, or another doubt; inactive = no such curve, though single readings can be large; an effect the other way counts as inactive or inconclusive. % is scaled to controls: 0 for no effect and ±100 for the full control effect; potency is read from the fitted curve at half-maximal effect.

SMILES	RORgamma inh	Luc counter	VP16 counter
CCc1ccc(NC(=S)Nc2cc(OC)c(NC(=O)C(C)C)cc2OC)cc1	8.9µM*	-1%	18µM*
COc1ccc(Cl)cc1NC(=O)c1cccc(NC(=O)CCC(=O)O)c1	65%	-3%	-7%
Fc1ccc(CNC(=S)NCc2ccccc2)cc1	11µM*	/	?
Nc1cc(C(=O)O)ccc1Sc1ccccc1C(=O)O	18%	/	-1%
Cc1cc(C)cc(NC(=O)c2ccc([N+](=O)[O-])o2)c1	?	2%	?
CCc1cc(-c2n[nH]c(=S)n2-c2ccccc2C)cs1	4µM*	5%	5.6µM*
CN(C)c1ccc(/C=N/NC(=O)CNC(=O)/C=C/c2ccco2)cc1	?	/	19%
CCCc1[nH]nc2c1C1(CCOC1C)C(C#N)=C(N)O2 (stereo unspecified)	0%	1%	2%
N=C1/C(=C/c2cccn2Cc2ccc(F)cc2)C(=O)N=C2SC=CN12	10µM*	-3%	-14%
CCC(C)COC(=O)C(C#N)c1nc2ccccc2nc1N1CCCCC1 (stereo unspecified)	5µM*	/	3%
CC(C)C(=O)NNC(=O)c1ccccn1	?	-1%	-7%
COc1ccc(Nc2cc(C)nc3nc(C)nn23)cc1Cl	11%	1%	-7%
COc1ccc(NC(=S)Nc2cc(S(=O)(=O)N3CCCCC3)ccc2OC)cc1	?	-1%	-13%
Cc1ccc(S(=O)(=O)N2CCCCC2)cc1C(=O)Nc1ncn[nH]1	-22%	13%	-4%
COc1ccc(C2/C=C\CN(C(=O)C3CCCC3)C(C)C(=O)N2Cc2ccc(F)cc2)cc1 (stereo unspecified)	24%	/	6%
COc1cccc(N2CCN(C(=O)CCC(=O)N3CCOc4ccc(C)cc43)CC2)c1	1%	/	-3%
O=c1c(-c2ccc(F)c(F)c2)nc2cncnc2n1Cc1ccccc1Cl	1%	-2%	2%
Cc1cccc(C)c1NC(=O)CCCSc1nc2ccccc2s1	-9%	-1%	12%
CN(C)CCCNS(=O)(=O)c1ccc(NC2CCCCCC2)c([N+](=O)[O-])c1	-13%	/	20µM*
CC(C)[C@H](NC(=O)c1ccccc1Cl)C(=O)Nc1nc(-c2ccccn2)cs1	7.9µM*	-1%	?
C(=N\Nc1nc(N2CCOCC2)nc(N2CCOCC2)n1)/c1ccco1	-9%	-1%	-10%
CCN(CC)c1nc(=S)nc(NC(C)(C)C)[nH]1	1.3µM*	2%	3.2µM*
CC(C)(C)c1nnc(N/N=C/c2cc(Br)ccc2O)n(N)c1=O	13µM*	1%	10µM*
O=c1nc2c(O)cccn2c2c1c(=O)[nH]c1ccccc12	-17%	1%	-25%
CC(C)NC(=S)NN=C1c2ccccc2-c2ccccc21	7.9µM*	6%	?
SMILES	RORgamma inh	Luc counter	VP16 counter
CN(C)/[N+]([O-])=N/Oc1cc(O/[N+]([O-])=N/N2CCCC2CO)c([N+](=O)[O-])cc1[N+](=O)[O-] (stereo unspecified)	21%	/	-5%
CCN(CC)CCOc1ccc(/C(=C(/Cl)c2ccccc2)c2ccccc2)cc1	?	0%	?
CN(C)S(=O)(=O)c1ccc(NC(=O)N2CCN(c3cccc(C(F)(F)F)c3)CC2)cc1	?	1%	10µM*
NS(=O)(=O)c1ccc(NC2=CC(=O)C(=O)c3ccccc32)cc1	10µM*	/	?
COc1ccc(-c2cc(-c3ccc(OC)c(OC)c3)n[nH]2)c(O)c1	4µM*	-12%	?
C=CC[C@@H]1C=C[C@H](O/N=C(\C)CCN2CCCc3nc(C)c(C)cc32)[C@H](CO)O1	3%[10 µM]	/	-11%[10 µM]
COC(=O)c1ccccc1S(=O)(=O)N1CCc2nc(-c3ccccc3)c3c(c2C1)CO[C@@H](C)C3	/	-7%[7.66 µM]	/
Cc1cc2[nH]c(=S)[nH]c2cc1C	?	0%	2%
Cc1ccc(-c2csc3ncnc(N4CCN(Cc5ccccc5)CC4)c23)cc1	?	/	-2%
Cc1cc(/C=C2\SC(=S)NC2=O)c(C)n1-c1ccccc1	10µM*	/	?
Cc1cccc(NC(c2ccc(C)s2)c2ccc3ccc(C)nc3c2O)n1 (stereo unspecified)	10µM*	3%	5µM*
CCN(CC)CCCCn1c(-c2ccccc2)nc2c(NCc3ccccc3)nc(C)nc21	-19%	-1%	5%
CC(C)OCCCNC(=O)CN1CCN(Cc2ccccc2Cl)C1=O	8%	-1%	-3%
CC(C)NC(=S)N1CCN(Cc2ccc3c(c2)OCO3)CC1	3%	0%	1%
Cn1c(=O)c(/C(N)=N/OC(=O)c2ccccc2)cn(-c2ccccc2)c1=O	-15%	/	-16%
COc1ccc(C(=O)Cn2c(Cl)nc3c2c(=O)n(C)c(=O)n3C)cc1	16%	/	-10%
Clc1ccc(-c2c[n+](Cc3ccc(Cl)cc3Cl)c3n2CCCCC3)cc1	-40%	/	11µM*
COc1cc(C2C=C(C34CC5CC(CC(C5)C3)C4)NC(=S)N2)cc(OC)c1OC (stereo unspecified)	1µM*	-4%	0.79µM*
C=CCn1c(C(c2ccccc2)c2ccccc2)n[nH]c1=S	7.9µM*	-2%	7.9µM*
Cc1noc(C)c1S(=O)(=O)N1CCc2nc(-c3ccccc3)c3c(c2C1)CO[C@@H](C)C3	/	-5%[7.66 µM]	/
Cn1cccc1/C=C1\SC(=Nc2ccccc2)NC1=O	-13%	/	2%
Cc1c(N/N=C(\C#N)C(=O)c2ccc(Cl)cc2)c(=O)n(-c2ccccc2)n1C	7.1µM*	-4%	3.5µM*
COc1ccc2[nH]cc(CCNc3ncncc3-c3ccc4c(c3)OCO4)c2c1	33%	/	?
CO/N=C/C(=N\Nc1ccccc1)C(=O)c1ccccc1	?	-2%	-3%
Cc1ccc2c(c1)COc1c3ccc(C(=O)NC(C)C)cc3nn1-2	-26%	/	-21%
SMILES	RORgamma inh	Luc counter	VP16 counter
CC(C)CN(CCNC(=O)CN1C(=O)COc2ccc(S(=O)(=O)N3CCC(C)CC3)cc21)CC(C)C	-7%	/	7%
CC1(C)CC(=O)C/C(=N\NC(=O)C2CC2c2ccccc2)C1 (stereo unspecified)	-1%	1%	-16%
COc1cccc(NC(=O)CSc2nc3ccccc3c3nc4ccccc4n23)c1	-26%	0%	-25%
COC(=O)C1=NNC2C(=O)N(C3CCCCC3)C(=O)C12 (stereo unspecified)	-3%	3%	-1%
O=C(CN1C(=O)COc2ccccc21)Nc1ccc(N2CCOCC2)cc1	8%	/	2%
CC(=O)/C(=N/Nc1ccccc1)Sc1nnc(CCc2ccccc2)n1-c1ccccc1	-9%	0%	-3%
O=C(Nc1ccc2oc(-c3ccccc3F)nc2c1)c1ccccc1F	27%	/	-13%
COc1ccc(-c2cnc(N)n2C)cc1	-28%	-2%	0%
O=C(NC1=NCCS1)c1cc2ccccc2o1	7.1µM*	?	8.9µM*
Cn1c(=O)c2c(-c3ccccc3)n(Cc3cccnc3)cc2n(C)c1=O	-7%	0%	-3%
CCCCC(=O)NC(c1ccco1)c1c(O)ccc2ccccc12 (stereo unspecified)	?	-6%	3%
O=C(COc1ccc(Br)cc1)N1CCNC1=O	25%	/	-4%
N#CC(C#N)=Cc1ccc(NC(=O)c2ccc(Br)cc2)cc1	-16%	/	-30%
C[C@H](NC(=O)c1nc[nH]c1C(=O)N[C@H](C)c1ccccc1)C(=O)OCc1ccccc1	-5%	/	3%
CC(C)(C)NC(=O)c1ccc2c(c1)CCO2	13%	/	-8%
COc1ccc(CNC[C@@H](CCCCN(C)Cc2ccc(OC)cc2)N2C[C@H](c3ccccc3)N(CCc3ccc(Cl)c(Cl)c3)C(=O)C2=O)cc1	5.6µM*	/	5µM*
Cc1ccc(NC(=O)c2ccc(OCC3CCCO3)cc2)cc1 (stereo unspecified)	-7%	-1%	-18%

Screening results: PubChem, National Center for Advancing Translational Sciences (NCATS)
